PubChem BioAssay AID2116 (The Scripps Research Institute Molecular Screening Center, 2009)
Calls of active or inactive are those of the source. The rule behind the calls is not given here.

target: Mucolipin-3 (Homo sapiens) (UniProt Q8TDD5); assay: activators of mucolipin-3 and mucolipin-2 – cell-based, patch clamp, Fura-2 profiling panel (AID 2116); details: HEK293 cells expressing TRPML3-YFP, TRPML3 Patch Clamp Assay; patch clamp current at -80 mV
Sequence (Q8TDD5 whole entry, looked up): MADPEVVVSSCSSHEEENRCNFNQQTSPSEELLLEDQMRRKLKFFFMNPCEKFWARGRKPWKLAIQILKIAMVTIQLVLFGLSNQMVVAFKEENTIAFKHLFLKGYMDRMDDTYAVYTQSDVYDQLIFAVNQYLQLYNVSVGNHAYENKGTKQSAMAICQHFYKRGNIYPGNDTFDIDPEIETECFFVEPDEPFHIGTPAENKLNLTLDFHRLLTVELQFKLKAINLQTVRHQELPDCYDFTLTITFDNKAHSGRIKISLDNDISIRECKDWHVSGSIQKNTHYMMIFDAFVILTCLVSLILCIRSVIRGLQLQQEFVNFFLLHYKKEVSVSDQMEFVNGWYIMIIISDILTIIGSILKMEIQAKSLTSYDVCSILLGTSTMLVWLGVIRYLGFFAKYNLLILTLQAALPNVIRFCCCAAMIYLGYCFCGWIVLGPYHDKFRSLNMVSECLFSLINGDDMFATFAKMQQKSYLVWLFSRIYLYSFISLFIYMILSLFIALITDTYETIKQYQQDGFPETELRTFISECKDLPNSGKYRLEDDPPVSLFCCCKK

| SMILES | current density | outcome |
| --- | --- | --- |
| O=S(=O)(NC1CCCCC1N1CCOCC1)c1ccc(Cl)cc1 (stereo not given) | -0.55 nA/pF | active; no effect on six other TRP channels |
| O=S(=O)(Nc1ccccc1N1CCOCC1)c1ccc(Cl)s1 | -0.37 nA/pF | active; no effect on six other TRP channels |
| O=S(=O)(Nc1ccccc1N1CCCCC1)c1ccc(Cl)s1 | -0.24 nA/pF | active; no effect on six other TRP channels |
| Cc1ccc(N2CCN(S(=O)(=O)N3CCCCC3)CC2)c(C)c1 | -0.42 nA/pF | active; no effect on six other TRP channels |
| Cc1ccc(S(=O)(=O)Nc2ccccc2-c2ccccc2)cc1 | -0.02 nA/pF | active; no effect on six other TRP channels |
